Rows were chosen to be rich in hits. Some 1.5% of all compounds tested hit in one or more screens of this group.
CCHF vOTU inh: blocks the CCHF virus ovarian tumor domain protease. CCHFV vOTU protease, Pep-AMC fluorescence. inhibition, % at 11.5 µM. hit rate 0.55% among 370,000; in the data active = inhibition above about 30%; also: 0% = vehicle wells with enzyme and 100% = no enzyme wells
RN4220 kill: kills Staphylococcus aureus RN4220 | S. aureus RN4220 growth, OD600, 16 h | inhibition, % (concentration not given with the values) | hit rate 0.33% among 330,000 | AID 1259311; in the data active = inhibition above about 85%;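 also: plate controls were untreated cells for no effect and reference antibiotic for full effect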
Sa ugtP lethal: compounds lethal to S. aureus RN4220 ugtP deletion mutant | hit rate 0.54% among 330,000 | growth inhibition, % (no concentration beside the values) | OD600 growth, 16 h; in the data active = growth inhibition above about 68%;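 also: plate controls were untreated wells for no effect and antibiotic for full effect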
PriA SSB inh: inhibitors of Klebsiella pneumoniae PriA binding to SSB C-terminal tail; AlphaScreen SSBct-PriA binding, biotinylated peptide; inhibition, % at 33 µM; hit rate 0.6% among 430,000; AID 1272365; in the data active = inhibition mostly above about 37%, no sharp cut-off; inactive = mostly below about 20%;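 also: plate controls were negative control peptide for no effect and reference peptide for full effect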
DUSP3 inh: DUSP3 (human) phosphatase inhibition | recombinant VHR phosphatase, pNPP absorbance | AID 1654 | hit rate 0.52% among 290,000 | inhibition, % at 13.3 µM; in the data active = inhibition above about 50%
Target sequence (P51452 whole entry, looked up): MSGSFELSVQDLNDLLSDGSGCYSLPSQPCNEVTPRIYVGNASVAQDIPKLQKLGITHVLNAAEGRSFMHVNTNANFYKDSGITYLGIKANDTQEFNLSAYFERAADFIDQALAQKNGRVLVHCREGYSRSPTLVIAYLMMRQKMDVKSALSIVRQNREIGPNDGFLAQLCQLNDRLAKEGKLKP
* hit, by the source's call; x = not tested or not shown.

SMILES | CCHF vOTU inh | RN4220 kill | Sa ugtP lethal | PriA SSB inh | DUSP3 inh
CC1CC1C(=O)Nc1nc(-c2ccccn2)cs1 (stereo not given) | 7 | 6 | -5 | 60* | 24
C[C@@H](C(=O)Nc1nc(-c2ccccn2)cs1)N1C(=O)C2CCCCC2C1=O (stereo not given in full) | 22 | 9 | -1 | 81* | -2
CCN(CC)c1ccc(NC2=C(Cl)C(=O)c3ccccc3C2=O)cc1 | x | 18 | 4 | 63 | -13
Cc1cccc(C(=O)NC(=S)NNC(=O)c2ccc(Cl)cc2)c1 | 3 | 85* | 84 | -1 | -2
COc1ccc(/C=C2\SC(=S)N(CCC(=O)N(CCO)Cc3ccccc3)C2=O)cc1OC | -10 | 1 | -14 | -2 | 57*
c1ccc(C(c2c[nH]c3ccccc23)c2c[nH]c3ccccc23)nc1 | 12 | 3 | -19 | 32 | 13
CO/N=C/c1ccc(N2CCOCC2)c([N+](=O)[O-])c1 | 4 | x | x | x | 9
O=C(O)c1cc(Cl)ccn1 | x | x | x | 68* | x
C=C(C)CNC(=S)NNC(=O)c1ccc(Br)cc1 | -25 | 2 | 7 | 7 | 51*
CCN1CCN(Cc2ccc(NC(=O)c3ccc(C)c(NC(=O)c4cncc(-c5cccs5)c4)c3)cc2C(F)(F)F)CC1 | x | -6 | -8 | 47* | x
COCc1cc(Sc2cccc(Cl)c2Cl)nc(-c2ccccc2)n1 | 1 | -11 | 91* | -39 | 24
CCCCN(CC)S(=O)(=O)c1ccc(C(=O)N(CCCN(C)C)c2nc3cc(C)cc(C)c3s2)cc1 | 1 | -2 | -28 | 29 | 10
COc1ccc(C(=O)NCc2nnc(SCC(=O)Nc3nnc(C)s3)n2CCc2ccccc2)cc1 | x | x | x | 1 | x
Cc1cc(C)cc(NC(=O)CN(C)S(=O)(=O)c2cccc3nsnc23)c1 | 21 | 1 | -1 | 2 | -4
COc1cccc(-c2cn3c(C(=O)Nc4ccc(S(=O)(=O)Nc5ncccn5)cc4)csc3n2)c1 | x | x | x | -15 | x
CC(C)(C)c1cc(C(=O)NN=Cc2ccc(O)cc2)n(-c2ccccc2)n1 | x | 6 | 10 | 0 | x
O=C(Nc1nc(-c2ccccn2)cs1)c1ccncc1 | x | x | x | 157* | x
Cn1cc(C(=O)NCC2Cc3ccccc3CO2)nn1 (stereo not given) | x | x | x | -4 | x
O=C(CCl)N1c2ccccc2Sc2c1ccc1ccccc21 | 13 | 94* | 100* | -1 | x
O=C(Nn1c(Cc2ccccc2)nc2ccccc2c1=O)c1c(O)c2cccc3c2n(c1=O)CCC3 | 4 | -1 | -3 | -15 | 25
NC(N)=NN=Cc1ccc(OCc2ccccc2)c(OCc2ccccc2)c1 | x | 101* | 101* | 25 | x
Cc1cc([N+](=O)[O-])nn1CCCC(=O)Nc1cc(Oc2ccccc2)cc([N+](=O)[O-])c1 | 8 | 2 | -16 | 10 | -30
CCCSc1cc(N2CCCC2)nc(-c2ccccc2)n1 | 10 | -1 | 27 | -27 | 20
CCOC(=O)Nc1ccccc1Cc1nc(-c2ccco2)no1 | x | x | x | -7 | x
COc1ccccc1CNc1ccc(CNc2ncn[nH]2)cc1 | 14 | 8 | 1 | 7 | 18
SMILES | CCHF vOTU inh | RN4220 kill | Sa ugtP lethal | PriA SSB inh | DUSP3 inh
O=C(NCC1CCCN1c1ccccc1)c1ccco1 (stereo not given) | x | x | x | 2 | x
Cc1ccc(NC(=O)COC(=O)COc2ccc(Cl)cc2)c([N+](=O)[O-])c1 | -6 | 0 | -5 | 2 | 1
CCS(=O)(=O)Nc1ccccc1-c1nc2ccccc2[nH]c1=O | x | x | x | 4 | x
CC(=O)C(=NNc1ccccc1[N+](=O)[O-])N1CCCc2ccccc21 | x | -2 | 14 | 56* | x
CCOCCn1c(=NC(=O)C(C)C)sc2cc(NC(C)=O)ccc21 | x | x | x | 37* | x
CC1CN(C(=O)c2cc3cc(Cl)ccc3[nH]2)CC(C)O1 (stereo not given) | -8 | 5 | -3 | 3 | 16
COc1ccc(N2C(=O)CC(Sc3ncn[nH]3)C2=O)c(OC)c1 (stereo not given) | 55* | 19 | 29 | -2 | -4
O=C(c1cccs1)N1CC(N2C(=O)C3CC=CCC3C2=O)C1 (stereo not given) | x | x | x | -6 | x
CCc1cc(=O)[nH]c2nnc(SCc3cccnc3)n12 | x | x | x | -30 | x
O=C(Nc1nc(-c2ccccn2)cs1)c1ccc(=O)[nH]c1 | x | x | x | 95* | x
CCCNC(=S)Nc1cccc(C(F)(F)F)c1 | 3 | 0 | 2 | -11 | 0
Cc1cn2nc(C(=O)NCc3ccc(OC(F)(F)F)cc3)cc2c(=O)[nH]1 | x | x | x | 3 | x
O=C(Nc1nc(-c2ccccn2)cs1)c1sccc1C1CC1 | x | x | x | 114* | x
Brc1ccc(CSc2ccc(-c3ccc4c(c3)OCO4)nn2)cc1 | x | x | x | -7 | x
CCOC(=O)C1=C(c2ccccc2)c2ccccc2OC1C(=O)OCC (stereo not given) | 3 | 4 | 89* | -27 | x
COc1cccc(C(=O)NC(C)C(c2cccs2)N2CCOCC2)c1 (stereo not given) | 5 | -6 | 3 | -5 | 53*
COc1cccc2sc(N(CCCN(C)C)C(=O)c3ccc(S(=O)(=O)N4CCc5ccccc5C4)cc3)nc12 | 2 | -1 | 7 | 15 | 2
O=[N+]([O-])c1cccc(/C=N/Nc2ccccn2)c1 | -11 | x | x | x | 2
COc1ccc(S(=O)(=O)N2CCOC2CNC(=O)C(=O)NCCCn2ccnc2)cc1 (stereo not given) | x | x | x | 102* | x
COCCCNC(=O)C1CCCN(S(=O)(=O)c2cccc3nsnc23)C1 (stereo not given) | -2 | -2 | -1 | 10 | 53*
Cn1nc(CN(Cc2ccco2)C(=O)C2(c3ccccc3)CCOCC2)c2c1CCC2 | x | x | x | 8 | x
COc1ccc(OC)c(Nc2nc(CC(=O)NCCC3=CCCCC3)cs2)c1 | x | x | x | 22* | x
CCSc1ccc(C(=O)Nc2nnc(Cc3cccs3)o2)cc1 | x | x | x | 36* | x
Cc1noc(C2CCCN2C(=O)NCCCc2ccccc2)n1 (stereo not given) | x | x | x | 54* | x
Cc1ccc(NC(=O)CN2C(=O)S/C(=C\c3cccn3-c3cccc(C(=O)O)c3)C2=O)cc1C | -14 | x | x | -7 | x
SMILES | CCHF vOTU inh | RN4220 kill | Sa ugtP lethal | PriA SSB inh | DUSP3 inh
CCC(=O)N1N=C(c2ccc(NS(C)(=O)=O)cc2)C[C@H]1c1ccc2nccnc2c1 | x | x | x | 5 | x
COc1ccc(C(=O)c2c(C(F)(F)F)oc3c2C(=O)c2ccccc2C3=O)cc1OC | 64* | 49 | 80 | 49 | -8
CCCCC(=O)NN=Cc1ccc(Sc2cccc3cccnc23)o1 | x | 5 | -15 | 100* | x
CCN1CCCc2cc(CN(CCN3CCOCC3)C(=S)Nc3cccc(Cl)c3)ccc21 | -8 | -2 | -2 | 52* | 22
COCc1cc(Sc2ccc(Cl)cc2)nc(-c2ccccc2)n1 | 2 | -12 | 72 | 2 | -8
O=C(CCN1CCOCC1)Nc1cccc(C(F)(F)F)c1 | x | x | x | -22 | x
Clc1ccc(-c2noc(-c3ccc(CSc4ccccc4)o3)n2)cc1 | x | x | x | 81* | x
CC(C)=CCc1c(-c2ccc(O)cc2O)oc2cc3c(c(O)c2c1=O)C=CC(C)(C)O3 | x | 96* | 97* | -7 | x
O=C(Cn1ncccc1=O)N1CCC(N2CCC[C@@H]2COCc2ccccc2)CC1 | x | x | x | -1 | x
O=S(=O)(c1cccnc1)N1CCN(c2cnccn2)CC1 | x | x | x | -5 | x
CNc1ccc(Br)cc(C(=O)/C=C/c2ccc(OC)cc2OC)c1=O | 10 | -7 | 98* | -1 | 2
Cc1ccc(N2CC(C(=O)NCCn3cccnc3=O)CC2=O)cc1C (stereo not given) | x | x | x | 41 | x
C=CCC(C(=O)OC)(C(=O)OC)c1ccc([N+](=O)[O-])cc1[N+](=O)[O-] | -20 | 8 | 4 | 8 | 26
CC(=O)N1CCCSC[C@@H]1CN1CCCCC1 | x | x | x | -6 | x
N#C/C(=C/c1ccc(N2CCOCC2)o1)c1nc2ccccc2[nH]1 | 4 | 1 | -15 | 8 | 53*
CCOC(=O)N1CCN(c2cc(NCCC(=O)O)c3c4c(onc24)-c2ccccc2C3=O)CC1 | x | -3 | -13 | 71 | -16
COc1ccc(C(=O)NN=C(Cc2ncc[nH]2)c2ccccc2)cc1 | x | 7 | 4 | -22 | x
CC1(C)C(C(=O)N2CCN(C(=O)c3ccccc3)CC2)C1(C)C | 0 | 4 | 1 | 1 | 58*
CCOC(=O)c1cc2ccc3ccccc3c2s1 | 13 | 12 | 88* | -100 | 27
CCOC(=O)CNC(=O)CSc1nnc(-c2c[nH]c3ccccc23)n1C | x | x | x | -16 | x
